Outcome and AC50 data for 33 molecules are collected here from PubChem BioAssay (EPA / NIEHS).

Results filed as inconclusive are left out. The source made the active and inactive calls. How the source made its calls: active means hit-call score of the fitted dose curve at least 0.9, where 1 is the maximum; inconclusive means response in the unintended direction; inactive means score below 0.9.

Sequence of PGR (gene 5241) (P06401 whole entry, looked up): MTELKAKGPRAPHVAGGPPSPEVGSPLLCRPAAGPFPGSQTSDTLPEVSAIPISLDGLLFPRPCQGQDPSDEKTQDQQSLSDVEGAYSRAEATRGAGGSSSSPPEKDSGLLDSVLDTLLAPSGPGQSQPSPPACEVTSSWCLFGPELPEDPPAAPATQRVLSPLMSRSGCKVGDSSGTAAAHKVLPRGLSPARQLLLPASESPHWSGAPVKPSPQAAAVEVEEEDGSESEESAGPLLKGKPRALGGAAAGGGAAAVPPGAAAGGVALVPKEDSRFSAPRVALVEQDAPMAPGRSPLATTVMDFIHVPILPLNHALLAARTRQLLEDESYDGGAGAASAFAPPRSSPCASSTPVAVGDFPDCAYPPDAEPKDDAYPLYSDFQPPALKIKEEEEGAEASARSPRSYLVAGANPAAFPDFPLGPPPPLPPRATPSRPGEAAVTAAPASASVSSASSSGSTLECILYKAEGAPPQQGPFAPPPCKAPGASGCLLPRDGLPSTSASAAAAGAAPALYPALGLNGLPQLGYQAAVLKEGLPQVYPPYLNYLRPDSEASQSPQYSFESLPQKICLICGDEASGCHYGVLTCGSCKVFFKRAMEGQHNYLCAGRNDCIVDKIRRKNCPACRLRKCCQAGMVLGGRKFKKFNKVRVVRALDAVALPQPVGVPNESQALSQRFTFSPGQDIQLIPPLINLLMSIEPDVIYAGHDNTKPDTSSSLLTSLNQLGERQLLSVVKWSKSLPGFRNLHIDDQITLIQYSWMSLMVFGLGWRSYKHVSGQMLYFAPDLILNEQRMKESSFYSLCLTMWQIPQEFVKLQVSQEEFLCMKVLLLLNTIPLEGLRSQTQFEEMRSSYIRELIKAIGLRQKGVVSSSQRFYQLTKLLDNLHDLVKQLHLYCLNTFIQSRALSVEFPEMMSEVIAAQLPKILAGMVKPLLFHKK
Sequence of Estrogen receptor beta (Homo sapiens) (Q92731 whole entry, looked up, the tested form may be a part): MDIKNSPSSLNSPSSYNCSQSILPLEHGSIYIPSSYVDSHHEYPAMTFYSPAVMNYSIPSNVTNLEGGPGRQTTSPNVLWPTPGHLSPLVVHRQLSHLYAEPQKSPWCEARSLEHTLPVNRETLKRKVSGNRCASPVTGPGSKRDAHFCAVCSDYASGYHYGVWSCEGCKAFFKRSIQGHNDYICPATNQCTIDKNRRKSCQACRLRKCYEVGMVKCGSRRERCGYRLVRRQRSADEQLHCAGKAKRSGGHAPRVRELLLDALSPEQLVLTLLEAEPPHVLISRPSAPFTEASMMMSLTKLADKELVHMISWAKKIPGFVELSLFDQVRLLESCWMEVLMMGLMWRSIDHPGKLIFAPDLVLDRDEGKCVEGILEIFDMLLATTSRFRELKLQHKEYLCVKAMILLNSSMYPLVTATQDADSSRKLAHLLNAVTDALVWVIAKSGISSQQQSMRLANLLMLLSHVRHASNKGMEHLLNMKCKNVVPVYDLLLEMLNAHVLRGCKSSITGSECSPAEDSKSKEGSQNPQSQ
Sequence of human Peroxisome Proliferator-activated Receptor alpha (PPARa), PPARA (gene 5465) (Q07869 whole entry, looked up): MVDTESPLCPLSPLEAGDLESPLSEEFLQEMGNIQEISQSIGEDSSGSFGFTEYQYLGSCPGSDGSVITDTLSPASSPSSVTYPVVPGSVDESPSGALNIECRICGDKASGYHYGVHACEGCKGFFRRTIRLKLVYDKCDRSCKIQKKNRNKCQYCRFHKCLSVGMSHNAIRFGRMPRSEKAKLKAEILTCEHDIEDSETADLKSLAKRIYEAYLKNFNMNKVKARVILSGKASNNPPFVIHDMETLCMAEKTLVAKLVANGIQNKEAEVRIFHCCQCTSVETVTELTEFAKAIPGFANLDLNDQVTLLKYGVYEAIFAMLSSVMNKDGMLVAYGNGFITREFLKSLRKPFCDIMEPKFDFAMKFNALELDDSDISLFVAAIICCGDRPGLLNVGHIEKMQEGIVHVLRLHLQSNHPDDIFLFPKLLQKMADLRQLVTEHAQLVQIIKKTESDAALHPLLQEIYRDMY

The target of the first assay is Estrogen receptor beta (Homo sapiens) (UniProt Q92731). The experiment in a line: OT_ER_ERbERb_0480: Odyssey Thera (OT) 8-hour HEK293T Protein-Complementation Assay for Estrogen Receptor-beta/-beta Homodimer (AID 2283357).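 Further: active means signal gain over DMSO baseline.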 In a few lines:
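Fluorescence gain from complemented reporter fragments on ER-beta LBD homodimer in HEK293T was quantified against DMSO controls after 8 h treatment, fixation in 4% formaldehyde and Draq5 staining.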
`O=[N+]([O-])c1ccc(Oc2ccc(Cl)cc2Cl)cc1`: the result was inactive.
Usually AC50 stands for the concentration at which the activity in the assay is half-maximal. In the case of `CCC(C)c1ccc(O)cc1` (centres undefined), the AC50 is 16.3 µM (active).
Still for that read-out and setting: the same measure for `CCCCOC(=O)c1ccccc1C(=O)OCc1ccccc1`: 12.6 µM (active).
As to `CC(C)(C)OOC(=O)c1ccccc1`, the call was inactive.
Consider `Clc1ccccc1Cl`, for which the call was inactive.
On to `Clc1ccc(C(c2ccc(Cl)cc2)C(Cl)(Cl)Cl)cc1`, for which the AC50 was 12.7 µM (active).
Turning to `Nc1cc(Cl)cc(C(=O)O)c1Cl`, the outcome was inactive.
With `ClCCOCCCl`, the call was inactive.
Same read-out and setting: the same measure for `CN(C)C(=O)Nc1ccc(Cl)cc1`: “inactive”; for `Cc1cccc(N)c1N`: “inactive”.
On the same count and under the same terms, under `C=CCc1ccc2c(c1)OCO2` stands “inactive”; under `CN(C)c1ccccc1`, “inactive”.
For `Oc1ccc2ccc3cccc4ccc1c2c34`, the concentration at half-maximal activity (AC50) is 12.3 µM (active).
In the case of `Nc1ccc(Oc2ccc(N)cc2)cc1`, the outcome was inactive.
As for `CC(O)CCO` (centres undefined), the result was inactive.
On to `COP(=S)(OC)SCN1C(=O)c2ccccc2C1=O`, for which the call was inactive.
The same measure, in the same setting: under `CCCCCCCCOC(=O)c1ccc(C(=O)OCCCCCCCC)c(C(=O)OCCCCCCCC)c1` stands “inactive”; under `COC(=O)c1ccccc1N`, “inactive”.
As to `c1ccc2c(c1)-c1cccc3cccc-2c13`, the half-maximal activity concentration (AC50) was 37 µM (active).
For `CCN(CC)CCO`, the molecule was classed as inactive.
Still for that read-out and setting: under `c1ccc(NNc2ccccc2)cc1` stands “inactive”.
Same read-out and setting: under `Clc1ccc(Cl)c(Cl)c1` stands “inactive”.
Same read-out and setting: the same measure for `O=C(N[C@H](c1ccccc1)[C@@H]1CN2CCC1CC2)c1c(Cl)ccc(C(F)(F)F)c1Cl`: “inactive”.

The target in a further assay is human Peroxisome Proliferator-activated Receptor alpha (PPARa), PPARA (gene 5465) (UniProt Q07869). The assay can be described thus: NVS_NR_hPPARa: NovaScreen (NVS) Nuclear Receptor Binding Assay for human Peroxisome Proliferator-activated Receptor alpha (PPARa) (AID 2283359).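 Further: activity means loss of TR-FRET signal versus DMSO baseline.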 Summed up:
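One-hour incubation, cell-free extracted protein, TR-FRET binding readout; signal loss vs DMSO scored. Screen: 25 uM duplicates, confirmatory dose series for actives.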
For the molecule `CCOC(=O)[C@]1(c2ccccc2)Oc2ccccc2[C@@H]1N`, the molecule was classed as inactive.
Still for that read-out and setting: the same measure for `CCCCOC(=O)c1ccccc1C(=O)OCc1ccccc1`: “inactive”; for `CC(C)(C)OOC(=O)c1ccccc1`: “inactive”.
Same read-out and setting: under `Clc1ccc(C(c2ccc(Cl)cc2)C(Cl)Cl)cc1` stands “inactive”; under `O=C(O)C1C2CCC(O2)C1C(=O)O` (centres undefined), “inactive”; under `Cc1cccc(N)c1N`, “inactive”.
With `C=CCc1ccc2c(c1)OCO2`, the call was inactive.
In the case of `Oc1ccc2ccc3cccc4ccc1c2c34`, the result was inactive.
The same measure, in the same setting: under `Nc1ccc(Oc2ccc(N)cc2)cc1` stands “inactive”; under `CCN(CC)N=O`, “inactive”; under `CS(=O)(=O)NC(=O)c1cc(Oc2ccc(C(F)(F)F)cc2Cl)ccc1[N+](=O)[O-]`, “inactive”.
`c1ccc(NNc2ccccc2)cc1`: the molecule was called inactive.
For `Oc1ccccc1Cl`, the molecule was classed as inactive.

A further assay has as its target PGR (gene 5241) (UniProt P06401). The assay can be described thus: NVS_NR_hPR: NovaScreen (NVS) Nuclear Receptor Binding Assay for human Progestron Receptor (PR) (AID 2283360).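 Further: active means loss of bound radioligand signal versus DMSO baseline.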 Summed up: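 Competitive displacement of a labelled radioligand from T47D-derived receptor protein is measured in a cell-free format. Initial testing uses 25 uM in duplicate, with positive and negative controls on every plate.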
As for `Cc1ccc(N=C=O)cc1N=C=O`, the molecule was called inactive.
Same read-out and setting: the same measure for `O=Cc1ccco1`: “inactive”; for `Oc1ccc2ccc3cccc4ccc1c2c34`: “inactive”.
Regarding `C1=Cc2cccc3cccc1c23`, the molecule was classed as inactive.
On to `CCCCCCCCOC(=O)c1ccc(C(=O)OCCCCCCCC)c(C(=O)OCCCCCCCC)c1`, for which the molecule was called inactive.
As to `c1ccc2c(c1)-c1cccc3cccc-2c13`, the molecule was classed as inactive.
Consider `[As]#[In]`, for which the outcome was inactive.
On to `CCN(CC)CCO`, for which the molecule was called inactive.
